In PMC7862700, “An all-to-all approach to the identification of sequence-specific readers for epigenetic DNA modifications on cytosine” one finds binding signal data, which are given here for eight sequences.

Holding throughout (assay): DAPPL (digital affinity profiling via proximity ligation, sequencing); 10 mM Tris-HCl pH 7.5, 50 mM NaCl, 1 mM DTT, 4% glycerol, room temperature, 30 min; GST-TFs on glutathione beads, 16-mer random dsDNA library, 0.1% formaldehyde crosslink after washing; high values mean tight binding
Holding throughout (details): protein: recombinant; tags: N-terminal GST; dsDNA, one strand shown

The target in one assay is T1, FLI1 (Homo sapiens, UniProt Q01543 1-452).
T1 sequence: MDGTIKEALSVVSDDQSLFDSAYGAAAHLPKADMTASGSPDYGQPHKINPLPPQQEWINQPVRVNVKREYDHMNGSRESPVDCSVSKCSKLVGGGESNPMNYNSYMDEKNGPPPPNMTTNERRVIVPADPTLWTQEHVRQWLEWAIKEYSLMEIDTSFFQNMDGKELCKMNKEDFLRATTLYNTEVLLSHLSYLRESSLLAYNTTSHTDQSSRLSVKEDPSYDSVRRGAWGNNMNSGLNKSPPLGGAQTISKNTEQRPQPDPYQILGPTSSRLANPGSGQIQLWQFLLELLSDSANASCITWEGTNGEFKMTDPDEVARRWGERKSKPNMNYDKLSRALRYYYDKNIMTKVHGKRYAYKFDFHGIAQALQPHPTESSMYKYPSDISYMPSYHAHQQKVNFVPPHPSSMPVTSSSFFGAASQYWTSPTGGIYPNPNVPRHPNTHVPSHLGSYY
The gist of the method: (§1)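 A tag-only sample was pooled with DNA-barcoded human transcription factors that had been expressed in yeast as GST fusions and captured on glutathione beads. The pools were incubated for 30 min at room temperature with 200 nmole of a random double-stranded 16-mer DNA library in Tris/NaCl/DTT/glycerol buffer, then washed, crosslinked with 0.1% formaldehyde, proximity-ligated (BsaI/T4 ligase, 1 h, 37 °C), PCR-amplified and sequenced on an Illumina NextSeq500. Binding signal is each hexamer's read frequency for a factor divided by its frequency for the tag-only sample.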

The target in the next assay is T2, ELK1 (Homo sapiens, UniProt P19419 1-428).
T2 sequence: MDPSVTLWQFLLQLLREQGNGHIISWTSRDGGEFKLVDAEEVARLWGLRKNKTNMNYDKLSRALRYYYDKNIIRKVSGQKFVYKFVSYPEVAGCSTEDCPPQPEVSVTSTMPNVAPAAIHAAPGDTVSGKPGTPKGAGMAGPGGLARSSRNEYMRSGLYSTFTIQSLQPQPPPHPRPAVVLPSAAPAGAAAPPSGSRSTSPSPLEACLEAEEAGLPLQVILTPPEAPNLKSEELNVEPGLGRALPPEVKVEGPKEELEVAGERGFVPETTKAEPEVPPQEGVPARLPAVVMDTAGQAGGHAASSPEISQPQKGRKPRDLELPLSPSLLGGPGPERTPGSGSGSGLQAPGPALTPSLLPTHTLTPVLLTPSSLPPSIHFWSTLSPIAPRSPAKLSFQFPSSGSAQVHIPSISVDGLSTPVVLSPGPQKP
The procedure, abridged:
as §1

In the next assay the target is T3, GABPA (Homo sapiens, UniProt Q06546 1-454).
T3 sequence: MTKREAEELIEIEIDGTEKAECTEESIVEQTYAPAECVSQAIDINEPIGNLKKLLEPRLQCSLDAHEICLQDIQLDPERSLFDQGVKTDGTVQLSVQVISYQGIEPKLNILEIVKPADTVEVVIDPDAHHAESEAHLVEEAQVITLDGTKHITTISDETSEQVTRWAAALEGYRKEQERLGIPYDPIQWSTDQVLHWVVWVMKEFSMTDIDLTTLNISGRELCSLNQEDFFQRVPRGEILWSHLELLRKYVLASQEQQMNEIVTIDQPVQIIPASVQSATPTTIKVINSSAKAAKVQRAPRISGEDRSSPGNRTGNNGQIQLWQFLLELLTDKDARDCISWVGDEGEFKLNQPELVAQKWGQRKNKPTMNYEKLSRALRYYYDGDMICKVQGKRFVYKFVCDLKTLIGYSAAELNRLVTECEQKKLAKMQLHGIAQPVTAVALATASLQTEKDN
The gist of the method: as §1

A further assay deals with T4, ERG (Homo sapiens, UniProt P11308 1-479).
T4 sequence: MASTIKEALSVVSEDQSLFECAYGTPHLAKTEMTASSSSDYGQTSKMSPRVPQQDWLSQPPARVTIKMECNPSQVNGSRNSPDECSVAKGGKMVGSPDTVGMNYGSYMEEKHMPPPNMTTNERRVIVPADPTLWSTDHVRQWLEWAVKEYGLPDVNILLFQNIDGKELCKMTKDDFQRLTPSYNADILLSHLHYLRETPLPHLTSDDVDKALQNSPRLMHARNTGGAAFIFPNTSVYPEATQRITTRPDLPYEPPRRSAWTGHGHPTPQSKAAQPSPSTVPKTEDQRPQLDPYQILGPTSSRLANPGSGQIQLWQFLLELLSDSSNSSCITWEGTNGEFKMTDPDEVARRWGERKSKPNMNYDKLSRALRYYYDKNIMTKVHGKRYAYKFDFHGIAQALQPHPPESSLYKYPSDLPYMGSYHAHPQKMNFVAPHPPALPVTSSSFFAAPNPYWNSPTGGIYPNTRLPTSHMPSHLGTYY
The procedure, abridged: as §1

Another assay concerns the target ELF1 (Homo sapiens, UniProt P32519 1-619). The gist of the method:
as §1

Another assay has as its target T5, EHF (Homo sapiens, UniProt Q9NZC4 1-300).
T5 sequence: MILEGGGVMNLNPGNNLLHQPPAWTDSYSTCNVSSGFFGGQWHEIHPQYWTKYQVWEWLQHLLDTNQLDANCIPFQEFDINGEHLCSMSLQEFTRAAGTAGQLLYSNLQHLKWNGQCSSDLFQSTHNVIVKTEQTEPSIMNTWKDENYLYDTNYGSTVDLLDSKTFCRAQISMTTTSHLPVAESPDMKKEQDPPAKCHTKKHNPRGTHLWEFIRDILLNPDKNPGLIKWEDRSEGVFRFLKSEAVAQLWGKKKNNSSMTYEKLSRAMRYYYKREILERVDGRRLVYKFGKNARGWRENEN
The procedure, abridged:
as §1

For another assay, the target named is SPI1 (Homo sapiens, UniProt P17947 1-270). The gist of the method: as §1
In another assay the target is SPIB (Homo sapiens, UniProt Q01892 1-262). The procedure, abridged:
as §1

A further assay concerns the target T6, ELK3 (Homo sapiens, UniProt P41970 1-407).
T6 sequence: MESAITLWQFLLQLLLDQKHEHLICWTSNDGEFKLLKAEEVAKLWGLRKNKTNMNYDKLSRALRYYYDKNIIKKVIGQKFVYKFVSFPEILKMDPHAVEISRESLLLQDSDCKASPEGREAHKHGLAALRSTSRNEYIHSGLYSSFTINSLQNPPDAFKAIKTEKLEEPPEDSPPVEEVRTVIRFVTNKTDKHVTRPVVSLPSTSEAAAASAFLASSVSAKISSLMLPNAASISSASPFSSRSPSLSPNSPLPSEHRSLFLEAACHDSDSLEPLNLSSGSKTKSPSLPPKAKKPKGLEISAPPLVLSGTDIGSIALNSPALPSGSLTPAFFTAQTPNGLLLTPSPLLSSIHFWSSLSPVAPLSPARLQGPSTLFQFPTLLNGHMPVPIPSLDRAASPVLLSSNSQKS
The gist of the method:
as §1

Sequence of SPIB (Q01892 whole entry): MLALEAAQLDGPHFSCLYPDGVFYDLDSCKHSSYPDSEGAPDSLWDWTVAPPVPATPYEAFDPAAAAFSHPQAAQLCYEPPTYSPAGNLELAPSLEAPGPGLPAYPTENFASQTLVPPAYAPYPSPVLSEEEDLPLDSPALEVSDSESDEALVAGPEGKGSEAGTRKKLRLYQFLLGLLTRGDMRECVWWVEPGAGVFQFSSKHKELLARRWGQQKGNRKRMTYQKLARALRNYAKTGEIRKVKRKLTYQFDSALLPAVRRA
Sequence of ELF1 (P32519 whole entry): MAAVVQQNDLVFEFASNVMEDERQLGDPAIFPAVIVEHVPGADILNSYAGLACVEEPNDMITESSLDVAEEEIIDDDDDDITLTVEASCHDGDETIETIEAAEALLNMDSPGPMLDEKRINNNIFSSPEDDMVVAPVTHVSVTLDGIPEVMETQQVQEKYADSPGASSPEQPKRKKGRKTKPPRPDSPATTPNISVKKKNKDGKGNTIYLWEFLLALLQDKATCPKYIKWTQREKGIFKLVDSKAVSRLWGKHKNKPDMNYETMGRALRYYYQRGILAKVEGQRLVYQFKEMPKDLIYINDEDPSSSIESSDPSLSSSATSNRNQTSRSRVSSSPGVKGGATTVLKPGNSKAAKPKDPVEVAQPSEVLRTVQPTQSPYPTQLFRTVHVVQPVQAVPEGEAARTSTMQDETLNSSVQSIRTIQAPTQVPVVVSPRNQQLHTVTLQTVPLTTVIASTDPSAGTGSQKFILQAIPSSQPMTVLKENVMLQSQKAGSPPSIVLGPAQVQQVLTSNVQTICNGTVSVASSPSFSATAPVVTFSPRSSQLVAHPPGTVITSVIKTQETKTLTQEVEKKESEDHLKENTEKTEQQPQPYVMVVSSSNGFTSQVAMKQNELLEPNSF

Consider GTACAC, for which the binding signal with FLI1 is 1.18 fold enrichment (6-mer frequency, TF over GST control); with ELK1, 1.31 fold enrichment (6-mer frequency, TF over GST control); with GABPA, 1.18 fold enrichment (6-mer frequency, TF over GST control); with ERG it was 1.29 fold enrichment (6-mer frequency, TF over GST control); in the assay with ELF1 it was 1.17 fold enrichment (6-mer frequency, TF over GST control); with EHF it was 1.14 fold enrichment (6-mer frequency, TF over GST control). In addition, the binding signal with SPI1 is 1.18 fold enrichment (6-mer frequency, TF over GST control); with SPIB, 1.18 fold enrichment (6-mer frequency, TF over GST control); with ELK3, 1.23 fold enrichment (6-mer frequency, TF over GST control).

Turning to GAAGTA, the binding signal is 1.88 fold enrichment (6-mer frequency, TF over GST control) with FLI1; 2.23 fold enrichment (6-mer frequency, TF over GST control) with ELK1; 1.68 fold enrichment (6-mer frequency, TF over GST control) in the assay with GABPA; 2.03 fold enrichment (6-mer frequency, TF over GST control) in the assay with ERG; 1.84 fold enrichment (6-mer frequency, TF over GST control) with ELF1; 2.13 fold enrichment (6-mer frequency, TF over GST control) with EHF. In addition, the binding signal with SPI1 is 2.32 fold enrichment (6-mer frequency, TF over GST control); with SPIB, 1.95 fold enrichment (6-mer frequency, TF over GST control); with ELK3, 2.1 fold enrichment (6-mer frequency, TF over GST control).

On to CATGAT, for which the binding signal with FLI1 was 1.15 fold enrichment (6-mer frequency, TF over GST control); in the assay with ELK1, 1.06 fold enrichment (6-mer frequency, TF over GST control); with GABPA it was 1.19 fold enrichment (6-mer frequency, TF over GST control); in the assay with ERG it was 1.03 fold enrichment (6-mer frequency, TF over GST control); in the assay with ELF1, 1.09 fold enrichment (6-mer frequency, TF over GST control); in the assay with EHF it was 1.09 fold enrichment (6-mer frequency, TF over GST control). In addition, the binding signal with SPI1 was 1.03 fold enrichment (6-mer frequency, TF over GST control); in the assay with SPIB, 1.04 fold enrichment (6-mer frequency, TF over GST control); with ELK3 it was 1.19 fold enrichment (6-mer frequency, TF over GST control).

Take ACTGCC: the binding signal is 1.47 fold enrichment (6-mer frequency, TF over GST control) in the assay with FLI1; 1.44 fold enrichment (6-mer frequency, TF over GST control) with ELK1; 1.44 fold enrichment (6-mer frequency, TF over GST control) with GABPA; 1.44 fold enrichment (6-mer frequency, TF over GST control) with ERG; 1.42 fold enrichment (6-mer frequency, TF over GST control) with ELF1; 1.46 fold enrichment (6-mer frequency, TF over GST control) with EHF. Further, the binding signal was 1.48 fold enrichment (6-mer frequency, TF over GST control) with SPI1; 1.41 fold enrichment (6-mer frequency, TF over GST control) with SPIB; 1.3 fold enrichment (6-mer frequency, TF over GST control) with ELK3.

As to ACCCAC, the binding signal in the assay with FLI1 was 1.28 fold enrichment (6-mer frequency, TF over GST control); with ELK1, 1.24 fold enrichment (6-mer frequency, TF over GST control); with GABPA, 1.35 fold enrichment (6-mer frequency, TF over GST control); with ERG, 1.1 fold enrichment (6-mer frequency, TF over GST control); in the assay with ELF1, 1.13 fold enrichment (6-mer frequency, TF over GST control); with EHF it was 1.21 fold enrichment (6-mer frequency, TF over GST control). The binding signal was 1.18 fold enrichment (6-mer frequency, TF over GST control) with SPI1; 1.07 fold enrichment (6-mer frequency, TF over GST control) in the assay with SPIB; 1.24 fold enrichment (6-mer frequency, TF over GST control) with ELK3.

GAAGCT: the binding signal with FLI1 is 1.62 fold enrichment (6-mer frequency, TF over GST control); with ELK1 it was 1.7 fold enrichment (6-mer frequency, TF over GST control); in the assay with GABPA, 1.52 fold enrichment (6-mer frequency, TF over GST control); with ERG it was 1.64 fold enrichment (6-mer frequency, TF over GST control); in the assay with ELF1, 1.44 fold enrichment (6-mer frequency, TF over GST control); with EHF it was 1.69 fold enrichment (6-mer frequency, TF over GST control). For the same sequence, the binding signal was 1.63 fold enrichment (6-mer frequency, TF over GST control) with SPI1; 1.64 fold enrichment (6-mer frequency, TF over GST control) in the assay with SPIB; 1.66 fold enrichment (6-mer frequency, TF over GST control) in the assay with ELK3.

Turning to TTTGGA, the binding signal is 1.15 fold enrichment (6-mer frequency, TF over GST control) with FLI1; 1.14 fold enrichment (6-mer frequency, TF over GST control) in the assay with ELK1; 1.24 fold enrichment (6-mer frequency, TF over GST control) in the assay with GABPA; 1.11 fold enrichment (6-mer frequency, TF over GST control) with ERG; 1.18 fold enrichment (6-mer frequency, TF over GST control) in the assay with ELF1; 1.09 fold enrichment (6-mer frequency, TF over GST control) in the assay with EHF. The binding signal was 1.19 fold enrichment (6-mer frequency, TF over GST control) with SPI1; 1.22 fold enrichment (6-mer frequency, TF over GST control) with SPIB; 1.14 fold enrichment (6-mer frequency, TF over GST control) with ELK3.

With CATTCA, the binding signal with FLI1 was 1.17 fold enrichment (6-mer frequency, TF over GST control); in the assay with ELK1, 1.14 fold enrichment (6-mer frequency, TF over GST control); with GABPA, 1.1 fold enrichment (6-mer frequency, TF over GST control); with ERG, 1.17 fold enrichment (6-mer frequency, TF over GST control); in the assay with ELF1, 1.13 fold enrichment (6-mer frequency, TF over GST control); with EHF it was 1.05 fold enrichment (6-mer frequency, TF over GST control). The binding signal with SPI1 is 1.07 fold enrichment (6-mer frequency, TF over GST control); with SPIB, 1.12 fold enrichment (6-mer frequency, TF over GST control); in the assay with ELK3, 1.16 fold enrichment (6-mer frequency, TF over GST control).
